The source of these data is PubChem BioAssay (NCATS).

Several values for one entry are separate records, joined by “and”; a condition that tells them apart may be missing. Identical values can stand only once. Results filed as inconclusive are left out. Activity calls are given as the source filed them. Calls come from the whole dose curve; as a rule, active = well fitted cell-killing curve with a large enough effect; inconclusive = small, poorly fitted or top-dose-only effect; inactive = flat fitted curve, though single readings scatter.
Potency is the fitted concentration of half-maximal effect.

The nature of this assay: qHTS of pediatric cancer cell lines to identify multiple opportunities for drug repurposing: Primary screen for BT-12 cells (AID 1347101). Note: nearly all actives have a fitted effect of over 25% in size. The conditions noted are these: BT-12 viability, CellTiter-Glo luminescence, 48 h; series mostly up to 57.3 µM. The method, boiled down: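 Cells (500-1,000/well) rested 5 h, then received compounds for 48 h; metabolically active cells were measured by CellTiter-Glo luminescence. Final concentrations spanned up to 46 µM (MIPE, 11-point) or 0.59 nM-46 µM (NPC, 8-point) in primary screens, 11-point in follow-ups.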
(Quantitative high-throughput screening tests each substance at several concentrations.)
For the compound `CC(=O)Oc1ccccc1C(=O)Nc1ncc([N+](=O)[O-])s1`, the Potency is 39.5 µM (active) and 21.9 µM (active).

For `OCc1ccc(-c2nn(Cc3ccccc3)c3ccccc23)o1`, the Potency entry was “inactive”.

For the compound `COc1cc2nc(N3CCCN(C)CC3)nc(NC3CCN(Cc4ccccc4)CC3)c2cc1OC`, the Potency was 10.9 µM (active).

Regarding `CCC(=O)O[C@]1(C(=O)SCF)[C@H](C)C[C@H]2[C@@H]3C[C@H](F)C4=CC(=O)C=C[C@]4(C)[C@@]3(F)[C@@H](O)C[C@@]21C`, the Potency result was “inactive”.

On to `NC(=O)c1cccnc1`, for which the Potency entry was “inactive”.

For the compound `Cc1nnc(NS(=O)(=O)c2ccc(N)cc2)s1`, the Potency result is “inactive”.

Regarding `COC(=O)Nc1nc2ccc(S(=O)c3ccccc3)cc2[nH]1` (centres undefined), the Potency was 2.46 µM (active).

Turning to `CCCc1nc(C)c2c(=O)[nH]c(-c3cc(S(=O)(=O)N4CCN(CC)CC4)ccc3OCC)nn12`, the Potency was 12.2 µM (active).

Consider `N=C(N)c1ccc(OCCCCCOc2ccc(C(=N)N)cc2)cc1`, for which the Potency was 2.46 µM (active) and 4.85 µM (active).

Regarding `COc1ccc2cc3[n+](cc2c1OC)CCc1cc2c(cc1-3)OCO2`, the Potency is 3.09 µM (active) and 4.32 µM (active).

Take `CCC(C)(C)c1ccc(CC(C)CN2C[C@@H](C)O[C@@H](C)C2)cc1` (some centres undefined): the Potency entry is “inactive”.

As to `CC(=O)[C@H]1CC[C@H]2[C@@H]3CCC4=CC(=O)CC[C@]4(C)[C@H]3CC[C@]12C`, the Potency was 24.3 µM (active).

On to `CCCCc1oc2ccc(NS(C)(=O)=O)cc2c1C(=O)c1ccc(OCCCN(CCCC)CCCC)cc1`, for which the Potency is 19.3 µM (active) and 12.3 µM (active).

Take `O[C@@H](CNC[C@H](O)[C@H]1CCc2cc(F)ccc2O1)[C@@H]1CCc2cc(F)ccc2O1`: the Potency was 27.3 µM (active).
